For 40 sequences, PBM binding z-score results are on record in the supplement of paper PMC6555819.

This assay has as its system PPARa:RXRa (NR concentration 270 nM, RXRa partner concentration 90 nM). The assay is described as follows: PBM binding z-score (relative to random genomic background probes); higher = stronger binding; sequences stand for … in GC…GCGATTGACAGCGTAGAATGAAGG
How it is done: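 Protein-binding microarray (Agilent 4x180K custom design, double-stranded 60-nt probes: 5' GC cap, 34-nt variable region, 24-nt constant primer region; full probe sequence given). Purified or IVT nuclear receptor:RXRα heterodimers (3:1 NR:RXRα, mostly 270:90 nM) or homodimers were incubated for 1 h in PBS with 2% milk and no ligand, then detected with Alexa488 antibodies. Fluorescence from o1-orientation probes (~5 replicates averaged) was converted to z-scores against 500 random hg19 background probes. Variable regions are seed direct-repeat (DR0–DR5) sites, all their single-nucleotide variants and half-site ablations.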
Sequence AGAACGAGGTCACGCTGAGTTGATAGCAGAGTAG came in with a PBM binding z-score of 6.34. The sequence TAGCCTAGGTCATACAGGGGCCAGTATAGAAAGC registered a PBM binding z-score of 3.72.

Take CTATGTAGGTTAAGGGAGTCATTCAGTTTGAAAG: the PBM binding z-score was 3.21. Turning to CGTCCAAGGTTAAGGTCAGTGAAAGAGACTCGAA, the PBM binding z-score was 3.78.

Take TAGCCTAGGTCATTCAGGGGCAAGTATAGAAAGC: the PBM binding z-score amounted to 3.84. For the sequence CGAACGAGGTCATTGACAGGACAGTGAATAGTAA, the PBM binding z-score stood at 6.13.

In the case of CCTAGTTGGTCAAGGTCACACCCGCTATAGGTAC, the PBM binding z-score was determined as 3.85.

The sequence CGAACTACGTCATCCAGGACAGTGAATACATTGA returned a PBM binding z-score of -0.0578. The figure for CAAACTAGGTCACTAAAGGTCAAAGTCGAATGAC is 6.51; for CGTCAAAGTCCAAGGTAACGTAACAGAAAGCAGC it is 0.351. As for ATATGTAGGATAGCTGGGGTCATTCAGACTAGGC, the PBM binding z-score was found to be 4.6. The figure for ATCGAAAGGTCGACGCGGTGAGTATACACCGTTT is 3.97; for CCTACTGGGCCATTCAGAGGGCATTGATCATATG it is 0.726. The figure for CCGAGAAGGTTACGAGGGGGCATTCAGTGCGAAT is 4.3. The result for ATCGAAAGGTCGACCAGGTGAGTATACACCGTTT reads 4.53. CCTACTGGGCCATTCAGAGGTCAATGATCATATG: the PBM binding z-score was 3.87. GCTGCTAGGTCAACTGATGGTCACCTAAAGCTCG had a PBM binding z-score of 3.99. The sequence TGTCAATGTTCAAAGGTAACGTAAGTATCCACAC registered a PBM binding z-score of 1.3. The result for TACCCTAGGTCATTCAGGGGCCAGTATAGAAAGC reads 3.81.

In turn, TAGCCTAGGTCATGGGCCAGTGTACCACGCGAAC had a PBM binding z-score of 4.38.

Regarding AGAATGAGGTTAAACGTAGATCAGGGAAGAAAGT, the PBM binding z-score turned out to be 4.4. Sequence AGTCAAAGTTCAGGACGACGTAACGTAAAGCACG came in with a PBM binding z-score of 2.98.

Sequence CGTCCAAGGTCATAGAGGTCAGTGAATGCCGAGT registered a PBM binding z-score of 5.85. The result for CGTTCAAGGTCAAAGGTCAGTGAAGAGATGACGG reads 7.05. As for AGAATGAGGTTAAGTTCAGGGAAACAGAATACAT, the PBM binding z-score amounted to 4.63. CCTAGTTGTTCAGGAGGTCACACACCGGATATGA displayed a PBM binding z-score of 4.17. Sequence ACTCGGAGGACAAAGGTCAGGGCTACGCCAGTGA displayed a PBM binding z-score of 4.98. The figure for GCTAGTTGGTCAGTAAAAGGTGACACACCGGTCG is 1.54; for CGAACTAGGTCAAAGGACATTGAAAGGCGACGTA it is 6.03.

For the sequence CGAACAAGGTCATCCAGGACAGTGAATACATTGA, the PBM binding z-score is 5.9. In the case of TCTAGTTGGTCACGGAGGGCACACACGACGGGTA, the PBM binding z-score is 1.38. Consider GCTGCTAGGTCAACTGATGGTCAACTAAAGCTCG, for which the PBM binding z-score is 3.72. Consider GGAACGAGGTCAAGTTGATAGCAGAGTTTGATGG, for which the PBM binding z-score came out at 6.38. On to TAGCCTAGGTCATGCGGGACAGTATAGTGTCGGC, for which the PBM binding z-score worked out at 3.53. On to CCGAGTTGGTCAAGGTCACACACGCTATAGGTAC, for which the PBM binding z-score turned out to be 4.35. In turn, AATAAAGGGTCATCGTAGGCCAGAGTACGCACAG returned a PBM binding z-score of 5.96. The result for AATACAAGGTCATCGTAGGCCAGAGTACGCACAG reads 5.75; that for CGAACTAGGTCACCCAGGACAGTGAATACATTGA, 4.82; that for TAGCCTAGGTCATGCGGGCCAATATAGTGTCGGC, 3.53. The figure for CAAAATAGGTCACGAAAGGTCAAAGTCGAATGAC is 6.79.
